Data from PubChem BioAssay.
Inconclusive results are not listed. The source made the active and inactive calls. Cut-off read from the data, not from the text of the source, unless noted: active = percent of DMSO control GFP below about 86%; inactive = the rest, inconclusive results apart.

Columns and labels:
[1] = yeast TOR pathway RPL19A-GFP modulators, primary screen, cell-based, S. cerevisiae, multiplex flow cytometry (AID 1862);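 note: lower values mimic rapamycin by blocking the RPL19A rise seen in DMSO cells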; conditions: S. cerevisiae RPL19A-GFP strain, flow cytometry fluorescence, 3 h; at 10 µM; stronger effect = lower value
[2] = modulators of MEP2-GFP levels in yeast, primary screen, S. cerevisiae, multiplex flow cytometry (AID 1867;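 active = GFP response, as percent of the DMSO control, above the screen-wide mean plus 3 SD, about 139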;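 note: median GFP channel fluorescence of barcode-gated MEP2-GFP cells measured by flow cytometry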); conditions: S. cerevisiae MEP2-GFP strain, 3 h, at 10 µM, stronger effect = higher value, 100% means same as DMSO wells
[3] = modulators of CIT2-GFP expression in yeast, primary screen, S. cerevisiae, GFP fusion, multiplex flow cytometry (AID 1870;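 active = percent response above a set limit, the screen-wide mean plus 3 SD, cut at about 130% in these data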;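 note: barcoded CIT2-GFP strain pooled with four other GFP strains with rapamycin as positive control; median GFP fluorescence per well over plate mean of DMSO wells so 100% = DMSO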); conditions: 3 h, at 10 µM, stronger effect = higher value
[4] = modulators of LAP4-GFP expression in yeast, primary screen, S. cerevisiae, multiplex flow cytometry (AID 1873;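 active = GFP signal, as percent of the solvent control, above the screen mean plus 3 SD, about 149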); conditions: 3 h, at 10 µM, stronger effect = higher value
[5] = modulators of AGP1-GFP expression in yeast TOR pathway, primary screen, cell-based, multiplex flow cytometry, S. cerevisiae (AID 1887;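 active = GFP signal above the screen-wide mean plus 3 SD, that is over about 124.5% of the solvent control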;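 note: AGP1-GFP fusion strain of S. cerevisiae within a five-strain barcoded multiplex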); conditions: 3 h, at 10 µM, stronger effect = higher value
[6] = inhibitors of CD8+ T cell-vesicle binding, pilot screen, LFA-1/ICAM-1 modulator project, MLPCN validation set, flow cytometry (AID 2523;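 active = response below a set limit, under 55% cells CD8-positive and vesicle-bound, and CD8 cells' 90th-percentile brightness under 279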;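 for vesicle binding response: mean PE anti-B7-1 fluorescence of CD8+ cells relative to row control; 100% = QL9-loaded vesicles with DMSO vehicle in the same plate row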); conditions: 2C mouse CD8+ T cells, at 7 µM, stronger effect = lower value; double positive events: measured here: CD8+/vesicle+ event percentage
[7] = molecular target: Integrin beta-1 (Homo sapiens) + Integrin alpha-4 (Homo sapiens) (UniProt P13612+P05556); assay: inhibition of HUTS-21 binding to VLA-4, pilot screen, VLA-4 allosteric modulator project, U937 cells, HUTS-21 mAb, flow cytometry, validation set (AID 2674;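 active = inhibition above 50%, about 3 SD of the validation set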;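 note: antibody binding induced by the VLA-4 ligand LDV present at three times its Kd; 0% = LDV ligand with antibody and no compound and 100% = antibody without LDV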); conditions: HUTS-21 LIBS mAb binding, at 6.7 µM, stronger effect = higher value, binding induced by LDV ligand
Chain of Integrin beta-1 (Homo sapiens) + Integrin alpha-4 (Homo sapiens) (P05556 whole entry, looked up): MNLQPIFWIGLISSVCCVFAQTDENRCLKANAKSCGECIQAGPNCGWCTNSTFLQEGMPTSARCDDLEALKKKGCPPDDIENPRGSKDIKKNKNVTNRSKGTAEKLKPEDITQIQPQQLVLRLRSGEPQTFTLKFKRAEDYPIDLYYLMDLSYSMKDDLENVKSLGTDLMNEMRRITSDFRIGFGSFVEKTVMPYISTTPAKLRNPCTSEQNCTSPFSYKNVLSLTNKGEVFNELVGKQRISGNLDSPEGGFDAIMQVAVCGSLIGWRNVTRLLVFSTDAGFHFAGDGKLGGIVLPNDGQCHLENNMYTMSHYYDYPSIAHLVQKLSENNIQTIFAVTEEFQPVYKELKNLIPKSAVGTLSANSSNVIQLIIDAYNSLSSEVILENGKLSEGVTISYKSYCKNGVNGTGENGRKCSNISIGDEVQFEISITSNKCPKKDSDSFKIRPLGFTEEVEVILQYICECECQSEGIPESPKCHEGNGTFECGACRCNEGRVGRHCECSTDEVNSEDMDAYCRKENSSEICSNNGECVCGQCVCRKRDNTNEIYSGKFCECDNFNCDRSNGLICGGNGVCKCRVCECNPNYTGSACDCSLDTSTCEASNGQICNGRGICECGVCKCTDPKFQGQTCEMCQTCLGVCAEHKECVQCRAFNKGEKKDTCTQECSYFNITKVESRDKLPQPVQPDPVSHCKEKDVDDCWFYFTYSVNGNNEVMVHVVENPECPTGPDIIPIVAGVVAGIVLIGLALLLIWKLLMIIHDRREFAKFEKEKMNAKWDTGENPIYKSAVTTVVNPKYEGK
Chain of Integrin beta-1 (Homo sapiens) + Integrin alpha-4 (Homo sapiens) (P13612 whole entry, looked up): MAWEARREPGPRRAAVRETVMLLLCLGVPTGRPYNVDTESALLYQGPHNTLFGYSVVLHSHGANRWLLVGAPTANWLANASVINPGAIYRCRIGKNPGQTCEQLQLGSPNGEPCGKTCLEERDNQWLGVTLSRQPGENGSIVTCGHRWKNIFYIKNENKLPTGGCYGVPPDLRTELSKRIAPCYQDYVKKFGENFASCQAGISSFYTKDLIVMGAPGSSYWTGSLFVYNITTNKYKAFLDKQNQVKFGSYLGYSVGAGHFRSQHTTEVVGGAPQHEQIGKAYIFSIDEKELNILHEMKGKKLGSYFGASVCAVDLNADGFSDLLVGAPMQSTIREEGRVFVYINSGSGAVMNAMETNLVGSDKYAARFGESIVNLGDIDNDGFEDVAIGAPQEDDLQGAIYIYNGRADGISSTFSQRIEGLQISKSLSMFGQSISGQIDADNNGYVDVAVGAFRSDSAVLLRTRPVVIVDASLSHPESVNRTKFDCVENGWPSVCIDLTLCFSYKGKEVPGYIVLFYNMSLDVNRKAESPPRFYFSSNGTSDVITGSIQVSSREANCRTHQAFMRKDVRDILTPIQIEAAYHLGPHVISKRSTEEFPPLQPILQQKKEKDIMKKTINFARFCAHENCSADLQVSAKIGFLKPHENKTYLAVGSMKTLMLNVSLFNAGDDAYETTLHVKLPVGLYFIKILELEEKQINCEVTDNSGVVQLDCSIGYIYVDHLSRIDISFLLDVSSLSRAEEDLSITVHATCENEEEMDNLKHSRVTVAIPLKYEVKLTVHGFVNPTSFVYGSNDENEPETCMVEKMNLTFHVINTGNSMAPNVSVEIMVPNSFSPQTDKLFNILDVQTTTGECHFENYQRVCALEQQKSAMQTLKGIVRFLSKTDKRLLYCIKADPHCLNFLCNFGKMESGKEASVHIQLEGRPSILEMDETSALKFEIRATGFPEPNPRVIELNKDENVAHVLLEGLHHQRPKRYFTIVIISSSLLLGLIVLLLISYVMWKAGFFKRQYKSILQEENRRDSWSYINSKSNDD

[8] = superoxide lowering in aged yeast cells, pilot screen, validation compound set (AID 2706;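 active = superoxide response below 65% of plate, a cut near 3 SD across the whole screen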;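 note: yeast exposed to compound for one week at 30 degrees C before staining; 100% = mean of all compound wells on the same plate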); conditions: S. cerevisiae aging, superoxide DHE fluorescence; at 10 µM; stronger effect = lower value
[9] = molecular target: Beta-adrenergic receptor kinase 1 (Homo sapiens) (UniProt P25098); assay: GRK2 binders displacing RNA aptamer, biochemical, validation, human GRK2, bead flow cytometry (AID 488806;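 active = aptamer binding inhibition above 30%, about 3 SD of noise from non-fluorescent compounds; inactive = inhibition at or below 30%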); conditions: bead-bound GRK2, FAM-aptamer displacement, at 10 µM, stronger effect = higher value
Chain of Beta-adrenergic receptor kinase 1 (Homo sapiens) (P25098 whole entry, looked up): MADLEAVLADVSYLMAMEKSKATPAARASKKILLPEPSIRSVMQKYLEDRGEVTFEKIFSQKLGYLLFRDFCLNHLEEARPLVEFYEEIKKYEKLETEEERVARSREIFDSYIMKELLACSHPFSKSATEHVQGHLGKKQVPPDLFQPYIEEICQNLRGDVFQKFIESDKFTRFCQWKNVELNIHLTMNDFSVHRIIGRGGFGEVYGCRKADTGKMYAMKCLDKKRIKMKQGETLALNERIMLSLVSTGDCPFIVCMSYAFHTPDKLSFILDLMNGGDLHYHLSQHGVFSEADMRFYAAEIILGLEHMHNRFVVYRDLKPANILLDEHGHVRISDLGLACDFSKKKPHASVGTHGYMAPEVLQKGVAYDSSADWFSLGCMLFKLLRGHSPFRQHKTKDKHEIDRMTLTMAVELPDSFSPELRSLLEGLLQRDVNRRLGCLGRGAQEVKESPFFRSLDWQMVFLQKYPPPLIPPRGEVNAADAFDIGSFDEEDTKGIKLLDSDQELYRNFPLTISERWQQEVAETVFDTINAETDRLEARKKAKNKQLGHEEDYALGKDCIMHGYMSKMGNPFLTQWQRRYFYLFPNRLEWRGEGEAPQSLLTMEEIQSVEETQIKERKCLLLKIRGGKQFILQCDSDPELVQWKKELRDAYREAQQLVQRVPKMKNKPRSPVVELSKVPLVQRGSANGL

[10] = molecular target: Beta-2 adrenergic receptor (Homo sapiens) (UniProt P07550); assay: beta2AR agonists driving receptor internalization, pilot screen, cell-based, FAP fluorogen, flow cytometry, validation set (AID 504459;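 active = percent response above 42, roughly 3 SD of non-fluorescent test compounds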;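 note: agonist-driven loss of surface beta2AR via internalization measured by FAP dye flow cytometry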); conditions: Am2.2-beta2AR cells, FAP surface receptor flow cytometry; at 10 µM; stronger effect = higher value
Chain of Beta-2 adrenergic receptor (Homo sapiens) (P07550 whole entry, looked up): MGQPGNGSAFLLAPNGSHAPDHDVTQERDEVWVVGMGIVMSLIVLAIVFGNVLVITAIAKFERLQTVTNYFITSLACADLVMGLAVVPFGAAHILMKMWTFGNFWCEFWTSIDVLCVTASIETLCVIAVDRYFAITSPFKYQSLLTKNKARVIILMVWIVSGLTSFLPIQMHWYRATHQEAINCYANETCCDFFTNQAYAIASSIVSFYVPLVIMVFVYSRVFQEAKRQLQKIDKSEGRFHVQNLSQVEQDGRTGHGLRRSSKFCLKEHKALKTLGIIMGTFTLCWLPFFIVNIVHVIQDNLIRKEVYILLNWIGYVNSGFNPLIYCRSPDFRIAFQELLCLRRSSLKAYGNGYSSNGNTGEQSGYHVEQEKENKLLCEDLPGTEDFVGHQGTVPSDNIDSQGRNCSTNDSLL

[11] = molecular target: AP-2 complex subunit beta (Homo sapiens) (UniProt P63010); assay: inhibitors of arrestin peptide binding to AP2, pilot screen, biochemical, validation set, GST-AP2 beads, flow cytometry (AID 504541;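 active = inhibition above 54%, about 3 SD of non-fluorescent compounds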;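 note: AP2 carries R879A mutation and is captured from E. coli lysate; bead-bound FITC arrestin peptide fluorescence measuring arrestin peptide binding to AP2; 0% = DMSO wells and 100% = excess unlabeled arrestin peptide control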); conditions: FITC arrestin peptide, at 10 µM, stronger effect = higher value, AP2 beta2 appendage fragment, R879A mutant
Chain of AP-2 complex subunit beta (Homo sapiens) (P63010 whole entry, looked up, the tested form may be a part, one chain of several): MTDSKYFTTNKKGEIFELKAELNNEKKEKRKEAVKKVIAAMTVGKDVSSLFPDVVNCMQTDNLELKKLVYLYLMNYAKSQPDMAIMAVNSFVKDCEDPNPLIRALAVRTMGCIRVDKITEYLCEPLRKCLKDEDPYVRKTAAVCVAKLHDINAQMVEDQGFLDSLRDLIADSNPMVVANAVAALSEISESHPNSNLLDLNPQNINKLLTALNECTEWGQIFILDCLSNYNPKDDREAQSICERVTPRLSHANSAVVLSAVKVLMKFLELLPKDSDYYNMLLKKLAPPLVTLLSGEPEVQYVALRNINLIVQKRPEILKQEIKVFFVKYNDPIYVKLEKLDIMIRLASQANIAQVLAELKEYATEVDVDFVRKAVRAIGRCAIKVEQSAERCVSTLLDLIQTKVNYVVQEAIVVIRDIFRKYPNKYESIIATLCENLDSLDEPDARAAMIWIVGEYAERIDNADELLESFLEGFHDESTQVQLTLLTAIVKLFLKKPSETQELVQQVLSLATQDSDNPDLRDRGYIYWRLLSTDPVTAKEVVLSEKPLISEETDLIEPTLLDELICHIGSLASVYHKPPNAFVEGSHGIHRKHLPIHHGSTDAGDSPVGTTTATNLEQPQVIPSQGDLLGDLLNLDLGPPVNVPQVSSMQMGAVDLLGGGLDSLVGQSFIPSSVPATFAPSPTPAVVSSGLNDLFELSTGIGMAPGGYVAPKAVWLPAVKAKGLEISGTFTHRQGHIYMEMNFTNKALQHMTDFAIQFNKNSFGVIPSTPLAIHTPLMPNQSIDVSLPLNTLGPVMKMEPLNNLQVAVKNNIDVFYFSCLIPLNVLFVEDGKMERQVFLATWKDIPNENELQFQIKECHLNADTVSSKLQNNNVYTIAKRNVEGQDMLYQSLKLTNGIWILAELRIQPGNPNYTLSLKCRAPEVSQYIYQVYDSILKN

[12] = yeast V-ATPase proton transport modulators, S. cerevisiae, pHLuorin, HTS validation (AID 504600; in the data active = response above about 15%;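 note: plate controls were DMSO for no effect and reference compound for full effect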); conditions: S. cerevisiae pHLuorin cytosolic pH, at 10 µM, stronger effect = higher value
[13] = test system: anti-desmoglein-3 scFv antibody binding to human DSG3; assay: inhibitors of anti-DSG3 scFv binding to DSG3, pilot screen, biochemical, validation compound set, bead-based, flow cytometry (AID 588368;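 active = binding below the plate cutoff, the plate median minus 3 SD, with a reading above zero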;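 note: signal is the median channel fluorescence of bead-bound GFP antibody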); conditions: Protein G beads, DSG3-Fc, scFv-GFP binding, at 10 µM, stronger effect = lower value
[14] = inhibitors of fungal efflux pumps CDR1, CDR2, MDR1, pilot screen, validation compound set, multiplex, phenotypic (AID 588506;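 active = efflux inhibition above 0.42, the validation set average plus 4 SD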;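 note: Nile Red retained in cells so higher fluorescence means more efflux inhibition; 0 = negative control wells and 1 = enniatin B 25 µM full block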); conditions: S. cerevisiae pump-expressing triplex, Nile Red efflux flow cytometry; at 10 µM; stronger effect = higher value; the pumps come from Candida albicans
[15] = molecular target: ATP-binding cassette sub-family B member 6 (Homo sapiens) (UniProt Q9NP58); assay: ABCB6 transporter inhibitors, pilot screen, K562-ABCB6 cells, flow cytometry, validation set (AID 588550;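 active = inhibition above the screen-wide mean plus 3 SD, about 51%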;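 note: 0% = DMSO wells and 100% = benzethonium chloride 70 µM positive control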); conditions: K562-ABCB6 porphyrin accumulation, 1 h, at 10 µM, stronger effect = higher value
Chain of ATP-binding cassette sub-family B member 6 (Homo sapiens) (Q9NP58 whole entry, looked up): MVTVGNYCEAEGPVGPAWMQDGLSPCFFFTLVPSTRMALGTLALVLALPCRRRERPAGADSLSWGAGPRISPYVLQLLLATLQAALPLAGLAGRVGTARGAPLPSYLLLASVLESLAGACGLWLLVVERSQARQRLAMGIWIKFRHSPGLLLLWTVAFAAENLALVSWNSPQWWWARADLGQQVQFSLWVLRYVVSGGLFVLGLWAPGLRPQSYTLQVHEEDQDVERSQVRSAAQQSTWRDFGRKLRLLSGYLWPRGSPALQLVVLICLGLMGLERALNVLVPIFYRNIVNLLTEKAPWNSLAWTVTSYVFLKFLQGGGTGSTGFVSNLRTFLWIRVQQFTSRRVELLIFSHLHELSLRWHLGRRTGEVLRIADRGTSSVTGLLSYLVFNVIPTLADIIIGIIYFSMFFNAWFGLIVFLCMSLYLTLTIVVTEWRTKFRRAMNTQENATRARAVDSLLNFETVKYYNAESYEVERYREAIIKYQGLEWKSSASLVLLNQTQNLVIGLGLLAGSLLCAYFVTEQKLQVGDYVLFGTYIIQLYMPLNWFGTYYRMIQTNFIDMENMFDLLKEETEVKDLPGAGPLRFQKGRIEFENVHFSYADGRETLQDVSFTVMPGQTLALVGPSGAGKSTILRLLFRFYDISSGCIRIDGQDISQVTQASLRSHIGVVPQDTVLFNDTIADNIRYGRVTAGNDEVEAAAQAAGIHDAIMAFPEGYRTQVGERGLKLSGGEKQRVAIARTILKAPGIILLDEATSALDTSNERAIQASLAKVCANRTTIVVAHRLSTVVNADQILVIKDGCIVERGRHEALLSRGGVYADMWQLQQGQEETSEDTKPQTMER

[16] = promoters of myeloid differentiation in arrested cells, primary screen, cell-based, GFP/MAC1 double positive, flow cytometry, validation set (AID 588685;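 active = differentiation response of at least 50%, scaled between solvent and reference control, from cells with both markers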;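 note: compound exposure lasts four days before antibody staining and flow analysis; 0% = DMSO wells and 100% = 5 µM fulvestrant positive control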); conditions: ER-HoxA9 marrow cells, stronger effect = higher value, normalized: vehicle 0, fulvestrant 100

Compound | percent of DMSO control GFP [1] | GFP response vs DMSO [2] | percent response of DMSO control [3] | GFP response vs DMSO [4] | GFP response, % of DMSO [5] | double positive events [6] | vesicle binding response [6] | inhibition [7] | superoxide response (% of plate) [8] | aptamer binding inhibition [9] | response [10] | inhibition [11] | response [12] | binding (% of control) [13] | efflux inhibition (fraction of control) [14] | inhibition [15] | differentiation response [16]
O=C1[C@@H]2CSCN2C(=O)CN1Cc1ccc(F)cc1 | 107% (inactive) | 95.2% (inactive) | 106% (inactive) | 82% (inactive) | 94.8% (inactive) | 61.3% | 235% (inactive) | -3.16% (inactive) | 111% (inactive) | 2% (inactive) | 5.93% (inactive) | -4.78% (inactive) | -2.17% (inactive) | 83.8% (inactive) | -0.21 (inactive) | 6% (inactive) | -21.6% (inactive)
OCCC1CN(Cc2ccccc2-c2ccco2)CCN1C1CCCC1 (stereo not drawn) | 99% (inactive) | 97.6% (inactive) | 93.1% (inactive) | 110% (inactive) | 110% (inactive) | 59% | 123% (inactive) | 12.5% (inactive) | 95% (inactive) | 0% (inactive) | -21.4% (inactive) | -16.3% (inactive) | 4.26% (inactive) | 101% (inactive) | 0.04 (inactive) | 1% (inactive) | -3.02% (inactive)
CC(C)COC(=O)C1C(=O)CC(C)(O)C(C(=O)OCC(C)C)C1c1cccnc1 (stereo not drawn) | 90.4% (inactive) | 118% (inactive) | 102% (inactive) | 74.3% (inactive) | 88.4% (inactive) | 59.8% | 203% (inactive) | 8.4% (inactive) | 113% (inactive) | 2% (inactive) | -11.2% (inactive) | 2.38% (inactive) | 2.35% (inactive) | 102% (inactive) | -0.06 (inactive) | 18% (inactive) | -3.28% (inactive)
COc1cc2c(cc1OC)-c1nnc(C)n1C(C)(C)C2 | 100% (inactive) | 94.1% (inactive) | 107% (inactive) | 102% (inactive) | 100% (inactive) | 59.4% | 211% (inactive) | -1.79% (inactive) | 94.7% (inactive) | 2% (inactive) | 3.64% (inactive) | -4.56% (inactive) | 7.5% (inactive) | 100% (inactive) | -0.21 (inactive) | 4% (inactive) | -28% (inactive)
